Source: PubChem BioAssay
GC-B act – GC-B (human) receptor activation | AID 1920062 | HEK293-GC-B cells, CNP EC30, cGMP TR-FRET; 0% at EC30 CNP, 100% saturating CNP | 370,000 compounds, 0.11% hits | activation, % at 10 µM;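 active = activation at 10 µM reaching about 35% in either raw or pattern-adjusted values, limit read from the data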
GC-A act – GC-A (human) enzyme activation. HEK293 GC-A cells, cGMP TR-FRET, EC30 ANP; 0% at EC30 ANP, 100% saturating ANP. P16066. activation, % at 10 µM. 370,000 compounds, 0.14% hits. AID 1671463; in the data active = activation above about 40%
HSF-1 act – increases HSF-1 driven luciferase reporter signal; NIH3T3-HGL HSF-1 luciferase reporter, MG132, 8 h; 100% = twice DMSO control signal; activation, % at 9 µM; 300,000 compounds, 1.7% hits; AID 504408;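 active = mean replicate activation of at least 50% with a set share of replicates each reaching 50%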;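 note: 0% = median of the neutral control wells and 100% = twice that signal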
aDG glyco up – alpha-DG glycosylation activation. Pro5-aDG cells, alpha-DG glycosylation AlphaScreen (IIH6); 0% Pro5, 100% B10-LARGE cell signal. activation, % at 10 µM. AID 624168. 360,000 compounds, 0.22% hits;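 active = activation of at least 8% versus controls, or a plate z-score of at least 8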;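 note: Pro5 are CHO cells carrying HIG-tagged alpha-DG that lacks glycosylation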
HSF1 inhib – HSF1 inhibition; NIH3T3-HGL HSE-luciferase, MG132-induced, luminescence 8 h; stronger effect = lower value; activity change, negative = inhibition, % at 7.5 µM (by protocol); 300,000 compounds, 0.77% hits;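 active = more than half of replicate wells show activity change below -50%, luminescence cut by over half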;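 note: luciferase reports HSF-1 transcriptional activity via heat shock element; 0% = median of DMSO wells and -100% = zero luminescence signal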
Dyrk1A ADPGlo – inhibitors of rat Dyrk1A kinase; inhibition, % at 12.5 µM; ADP-Glo luminescence, NFATc1 peptide; Q63470; 310,000 compounds, 0.43% hits; in the data active = inhibition above about 50%;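 note: plate controls were vehicle with enzyme for no effect and no enzyme for full effect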
* = called active by the depositor; . = no result given. Sampled rows, rich in hits. Any-hit rate of the full collection: about 2.5%.

SMILES	GC-B act	GC-A act	HSF-1 act	aDG glyco up	HSF1 inhib	Dyrk1A ADPGlo
Cc1ccc(C(=O)O/N=C(\c2ccccc2)c2ccncc2)cc1	4	1	29	0	10	0
CN(C)S(=O)(=O)c1ccc(-c2csnn2)s1	1	-1	-89	-1	-86*	-4
COc1ccc(CC(=O)N/N=C/c2c(C)n(C)c3ccccc23)cc1OC	-7	-3	-6	0	-5	.
CCOC(=O)COC(=O)c1ccc(O)cc1	7	8	8	0	10	5
O=C(CCl)Nc1cc(SCC(O)CO)cc([N+](=O)[O-])c1 (stereo unspecified)	3	4	-73	0	-71*	-1
COC(=O)c1ccc2nc(-c3ccc(OC)c(OC)c3)c(Cc3ccc(C)cc3)n2c1	21	20	.	1	.	.
Cc1ccccc1OCCNC(=O)c1ccc2ccccc2n1	2	0	86*	0	44	.
Cc1ccc(-c2[nH]c3ccccc3c2C(C[N+](=O)[O-])c2ccco2)cc1 (stereo unspecified)	-5	4	70*	0	28	5
O=C1C=C(c2ccccc2)CC(/C=C/c2ccccc2)C1 (stereo unspecified)	1	1	98*	0	70	-1
Cc1ccc(NC(=O)CN(C)S(=O)(=O)c2ccc3[nH]c(=O)oc3c2)c(C)c1	-2	4	-9	0	-4	2
Cc1cc(C)nc(N2CCCC(C(=O)Nc3ccc4nc(C)c(C)nc4c3)C2)n1 (stereo unspecified)	0	7	57*	0	25	-1
COCc1cc(CN2CCN(CCc3ccccc3)C(CCO)C2)ccc1OC (stereo unspecified)	7	3	190*	0	155	14
CN(C)c1ccc(-c2ccnc3c2CC(C)(C(=O)Nc2cccc(N(C)C)c2)O3)cc1 (stereo unspecified)	-6	-1	.	0	.	.
c1csc(-c2nc3nc4ccccc4nc3n2Cc2ccc3c(c2)OCO3)c1	38*	25	.	0	.	-5
Cc1cc(C)n2nc(C(=O)N/N=C/c3ccc(Cl)cc3)nc2n1	-7	4	-12	0	-9	9
COc1ccccc1N1CCN(C2CCCN(C(=O)CCc3cnn(C)c3)C2)CC1 (stereo unspecified)	6	-1	5	0	-5	3
CN1C(=S)SC(N2OC3C(=O)N(c4ccccc4)C(=O)C3C2c2ccc(Cl)cc2)C1(C)C (stereo unspecified)	-14	-21	0	0	-4	-9
O=C(Cn1ncc2c3ccccc3n(Cc3ccccc3F)c2c1=O)NCC1CCCO1 (stereo unspecified)	36*	31	27	0	11	-4
COc1ccc(-c2cc(C(F)(F)F)nc(N)n2)cc1	1	2	-2	0	2	14
O=C(NC(=S)NCCC1=CCCCC1)c1ccc(Br)o1	1	-3	3	0	7	2
CN(c1ccc(O)cc1)c1nc(O)c(C2=c3ccccc3=NC2=O)s1	-5	41*	32	0	15	7
COc1ccc(NC(=O)CSc2nc(N)c3cc4c(nc3n2)CCCC4)cc1	0	-11	58*	0	41	-4
COC(=O)C1=C(C)N(Cc2ccc(C(F)(F)F)cc2)C(=NCC2CC2)NC1c1ccccc1 (stereo unspecified)	-5	-16	.	.	.	.
CC[n+]1c(C)sc2c(C)cc(C)cc21	-1	3	6	0	-6	1
Cc1nc(SCC(=O)c2ccccc2)c(C#N)c(-c2ccco2)c1C(=O)NCc1ccco1	4	18	76*	0	52	-4
SMILES	GC-B act	GC-A act	HSF-1 act	aDG glyco up	HSF1 inhib	Dyrk1A ADPGlo
O=C(NC1CCCCC1)C(c1ccco1)N(C(=O)c1csnn1)c1cccc(F)c1 (stereo unspecified)	3	2	-6	0	-1	3
CN1CCc2c(sc(NC(=O)Cc3ccccc3)c2C(N)=O)C1	4	4	21	2	2	3
CC(=O)/C(=N/Nc1ccccc1)Sc1nnc(CCc2ccccc2)n1-c1ccccc1	-10	-27	13	0	1	9
Cc1ccc(C(=O)Nc2cccc(C(=O)O)c2)cc1	4	-1	-72	.	-72*	.
Nc1cccc2c1C(=O)N(CCOc1ccc(F)cc1)C2=O	-2	9	62*	0	39	9
Cc1ncc(CO)c(/C=N/NC(=S)Nc2ccc(F)cc2)c1O	0	1	-1	0	4	3
O=C(CCn1c(=S)oc2ccccc21)NC1CCCCCC1	-7	-4	-77	0	-71*	12
